Pf Dd2 growth – inhibitors of Plasmodium falciparum Dd2 growth; 94,000 compounds, 2.3% hits; activity change, % at 10 µM; P. falciparum Dd2 growth, SYBR Green, 72 h; stronger effect = lower value; in the data active = activity change below about -80%
C diff HTS – C. difficile growth inhibition; Clostridium difficile clinical isolate growth, OD600, 24 h; stronger effect = lower value; growth activity, negative = inhibition, % at 16 µg/mL (by protocol); 86,000 compounds, 0.25% hits; AID 1259249;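 active = mean growth activity at or below -80% and every replicate also at or below -80%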;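 also: 0% = DMSO wells and -100% = levofloxacin 16 µg/mL wells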
An asterisk follows results filed as active; ? = inconclusive; · = no result given; ! = not active in a repeat. Sampled rows, rich in hits. Any-hit rate of the full collection: about 2.3%.

SMILES | Pf Dd2 growth | C diff HTS
C[C@@H]1CCCCO[C@H](CN(C)C(=O)Nc2ccc(C(F)(F)F)cc2)[C@@H](C)CN([C@H](C)CO)C(=O)c2cc(NS(=O)(=O)c3ccccc3)ccc2O1 | -52.2 | -5.0
COc1cccc(CN(C)C[C@@H]2OCc3ccccc3-c3c(n(C)c4ccccc34)C(=O)N([C@@H](C)CO)C[C@@H]2C)c1 | -28.0 | 32.8
C[C@H](NC(=O)C[C@H]1C=C[C@H](NC(=O)C2CCC2)[C@@H](CO)O1)c1ccccc1 | -3.4 | ·
Cc1ccc(-c2ccc([C@@H]3[C@@H](CO)N4CCCCN(C(=O)Nc5cccc(F)c5)C[C@@H]34)cc2)cc1 | -19.9 | 65.0
C/C=C/c1ccc([C@H]2[C@@H](C#N)N(C(=O)NC3CCCC3)[C@@H]2CO)cc1 | -83.7* | 0.4
COc1ccc(S(=O)(=O)Nc2ccc3c(c2)C(=O)N([C@H](C)CO)C[C@H](C)[C@H](CN(C)Cc2ccc(C(=O)Nc4ccccc4N)cc2)OCCCC[C@@H](C)O3)cc1 | -63.3 | -4.5
O=C(C[C@@H]1C[C@H]2c3cc(NC(=O)C4CCC4)ccc3O[C@H]2[C@H](CO)O1)NCc1cccnc1 | -1.3 | 2.0
N#C[C@@H]1[C@H](c2ccccc2-c2ccccc2F)[C@H](CO)N1C(=O)C1CC1 | -74.3 | -10.6
C[C@@H]1CN([C@@H](C)CO)C(=O)c2cc(NC(=O)Nc3ccc(F)cc3)ccc2O[C@@H](C)CCCCO[C@@H]1CN(C)CC1CCCCC1 | ? | 0.6
COc1ccc2c3c(n(C)c2c1)[C@@H](CO)N(C(=O)C1CCCC1)CC31CCN(C(=O)Nc2cccc(F)c2)CC1 | -91.0* | 0.3
CCCNC(=O)N1CC2(CCN(Cc3cccc(OC)c3)CC2)c2c(n(C)c3cc(OC)ccc23)[C@@H]1CO | -88.7* | -3.3
C[C@@H]1CN([C@@H](C)CO)C(=O)c2c(c3ccccc3n2C)-c2ccccc2CO[C@H]1CN(C)S(=O)(=O)c1ccc(C(F)(F)F)cc1 | -89.3* | 44.5
CO[C@H]1CN(C)C(=O)c2cc(NS(=O)(=O)c3ccc(C)cc3)ccc2OC[C@H](C)N(C(=O)NC(C)C)C[C@@H]1C | -20.7 | ·
O=C(C1CCCC1)N1C[C@@H]2N[C@H](C1)C2c1ccc(/C=C/c2ccccc2)cc1 (stereo not given in full) | -16.9 | 4.5
Cc1noc(C)c1S(=O)(=O)Nc1ccc2c(c1)CC(=O)N([C@@H](C)CO)C[C@H](C)[C@@H](CN(C)S(=O)(=O)c1cccs1)O2 | -18.0 | -1.1
C[C@@H]1CN([C@H](C)CO)C(=O)c2cc(NS(=O)(=O)c3ccccc3)ccc2O[C@@H](C)CCCCO[C@@H]1CN(C)S(=O)(=O)c1ccc(Cl)cc1 | -74.4 | 1.2
Cc1ccc(-c2ccc([C@H]3[C@@H](CO)N4CCCCN(C(=O)Nc5ccccc5)C[C@H]34)cc2)cc1 | -32.1 | -0.2
COc1ccc(CN2C[C@@H](C)[C@H](OC)CN(C)C(=O)c3ccc(NC(=O)c4nc5ccccc5s4)cc3OC[C@H]2C)cc1 | -87.8* | 9.5
C[C@H](CO)N1C[C@H](C)[C@H](CN(C)C(=O)c2ccccc2F)Oc2ncc(C#Cc3cccc(F)c3)cc2C1=O | -77.4 | 2.3
C[C@H](CO)N1C[C@H](C)[C@H](CN(C)CC2CCCCC2)OCCCC[C@H](C)Oc2ccc(NC(=O)CCCCCC(=O)Nc3ccccc3N)cc2C1=O | -81.9* | 0.0
Cc1ccc(-c2ccc(C3[C@@H]4CN(Cc5cccnc5)C[C@H]3N4)cc2)cc1 (stereo not given in full) | -90.9*! | 3.1
C[C@@H]1CN([C@H](C)CO)C(=O)c2cccc(N(C)C)c2O[C@@H]1CN(C)S(=O)(=O)c1cn(C)cn1 | 10.7 | -1.9
O=C(Nc1cccc(F)c1)N1CCCCN2[C@H](CO)[C@H](c3ccc(-c4ccccc4F)cc3)[C@H]2C1 | -27.8 | -29.5
COc1ccc2c3c([nH]c2c1)[C@H](CO)N(C(C)=O)CC31CCN(Cc2ccccc2Cl)CC1 | -50.5 | 2.3
CN1CCN(C(=O)C[C@H]2C[C@@H]3c4cc(NC(=O)Nc5ccc(C(F)(F)F)cc5)ccc4O[C@@H]3[C@@H](CO)O2)CC1 | -85.4* | 4.6
CCCNC(=O)N1[C@H](C#N)[C@H](c2ccc(C#Cc3ccc(F)cc3)cc2)[C@@H]1CO | -86.6* | -2.9
C[C@@H]1CN([C@H](C)CO)C(=O)c2cc(C#Cc3ccccc3F)cnc2O[C@H]1CN(C)C(=O)Cc1ccncc1 | -83.7* | 2.1
CCCC(=O)Nc1ccc2c(c1)C(=O)N(C)[C@@H]1CC[C@@H](CC(=O)OC)O[C@@H]1CO2 | 2.8 | 15.0
O=C(NCC[C@H]1CC[C@H](NS(=O)(=O)c2ccc(Cl)cc2)[C@@H](CO)O1)c1ccccc1F | -16.7 | -3.9

Source: PubChem BioAssay (Broad Institute)
